Experimental findings from PubChem BioAssay are described below.

For part of these data: Potency and affinity values are given separately. The source made the active and inactive calls.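 How the source made its calls, unless noted: active means primary screen active and over 50% activation in each of two duplicate runs; inactive means the rest.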

Assay [1] relates to TRPC4 beta (transient receptor potential cation channel C4), mouse. Put plainly: activators of mouse TRPC4 channel, confirmation, cell-based, Fluo4 calcium, HEK293 TRPC4beta/mu-opioid, duplicates, 10 µM (AID 2426;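 active means fluorescence ratio normalized to control raised more than 50% in primary screen plus both repeat runs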). The note with it: Fluo4 calcium fluorescence, at 10 µM; stronger effect = higher value.
The test system of assay [2] is transient receptor potential cation channel C4 beta (TRPC4), mouse. Put plainly: activators of mouse TRPC4 channel, confirmation, cell-based, second round, Fluo4, HEK293 TRPC4beta/mu-opioid, 1 µM (AID 2461). The conditions noted are these: Fluo4 calcium fluorescence, at 1 µM; stronger effect = higher value.
The test system of assay [3] is TRPC4 (transient receptor potential cation channel C4 beta), mouse. Put plainly: positive allosteric modulators of mouse TRPC4, confirmation, cell-based, second round, Fluo-4, HEK293 TRPC4beta/mu-opioid, 1 µM (AID 2554;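 active means primary screen hit whose fluorescence ratio, in both repeats, exceeds the weak agonist control mean by 3 SD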). The conditions noted are these: DAMGO EC20, Fluo-4 calcium flux, at 1 µM; stronger effect = higher value.
In assay [4] the test system is TRPC4 beta (transient receptor potential cation channel C4), mouse. Put plainly: positive allosteric modulators of mouse TRPC4, confirmation, cell-based, Fluo-4, HEK293 TRPC4beta/mu-opioid (AID 2555;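 active means primary screen hit whose calcium fluorescence ratio, in both repeats, exceeds the weak agonist control mean by 3 SD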). The conditions noted are these: DAMGO EC20, Fluo-4 calcium flux, at 10 µM; stronger effect = higher value. On the technique in general: A change in cytosolic calcium serves as a functional read-out for many receptors and channels.

The target of assay [5] is Short transient receptor potential channel 4 (Mus musculus) (UniProt Q9QUQ5). Briefly: inhibitors of mouse TRPC4 channel, confirmation, cell-based, Fluo4, HEK293 TRPC4beta/mu-opioid (AID 2636;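 active means calcium signal cut by more than 3 SD below the full-agonist control yet still positive, in both repeats and the earlier primary screen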). The conditions noted are these: DAMGO, Fluo4 calcium flux, at 10 µM; stronger effect = higher value.
Sequence of Short transient receptor potential channel 4 (Mus musculus) (Q9QUQ5 whole entry, looked up): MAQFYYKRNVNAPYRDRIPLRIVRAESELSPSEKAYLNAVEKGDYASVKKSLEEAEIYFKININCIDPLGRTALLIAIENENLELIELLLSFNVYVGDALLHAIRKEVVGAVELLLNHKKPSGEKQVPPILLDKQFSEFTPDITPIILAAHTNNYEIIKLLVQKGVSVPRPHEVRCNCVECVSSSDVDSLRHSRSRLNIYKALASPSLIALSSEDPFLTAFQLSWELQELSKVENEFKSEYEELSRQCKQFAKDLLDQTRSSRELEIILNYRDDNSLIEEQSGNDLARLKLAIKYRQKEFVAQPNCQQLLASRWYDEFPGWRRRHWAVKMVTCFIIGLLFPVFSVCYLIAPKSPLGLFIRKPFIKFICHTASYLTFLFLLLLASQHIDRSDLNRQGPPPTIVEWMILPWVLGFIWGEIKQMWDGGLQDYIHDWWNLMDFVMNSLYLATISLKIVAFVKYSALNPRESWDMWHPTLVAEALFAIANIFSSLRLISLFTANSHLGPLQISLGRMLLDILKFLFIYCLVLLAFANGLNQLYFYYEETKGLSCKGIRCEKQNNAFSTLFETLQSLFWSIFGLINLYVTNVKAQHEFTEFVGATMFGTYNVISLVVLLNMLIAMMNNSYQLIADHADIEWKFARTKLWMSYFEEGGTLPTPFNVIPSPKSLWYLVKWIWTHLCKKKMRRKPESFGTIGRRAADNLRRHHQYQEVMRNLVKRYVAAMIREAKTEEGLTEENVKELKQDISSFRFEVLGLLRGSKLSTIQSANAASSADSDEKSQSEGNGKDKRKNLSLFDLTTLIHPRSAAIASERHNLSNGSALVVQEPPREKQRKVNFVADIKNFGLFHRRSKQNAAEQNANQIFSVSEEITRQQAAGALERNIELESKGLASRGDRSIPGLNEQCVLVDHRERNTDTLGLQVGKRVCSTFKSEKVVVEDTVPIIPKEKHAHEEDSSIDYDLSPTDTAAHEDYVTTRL
The target is the same in assay [6]. Briefly: inhibitors of mouse TRPC4 channel, confirmation, cell-based, second round, Fluo4, HEK293 TRPC4beta/mu-opioid, 1 µM (AID 2637;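 active means calcium signal ratio cut to more than 3 SD under the fully stimulated control mean yet still positive, in both repeats and the primary screen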). The note with it: Fluo4 calcium flux, DAMGO, at 1 µM; stronger effect = higher value.
For assay [7] the target is unchanged. Briefly: mouse TRPC4 channel activators, dose response, cell-based, HEK293 TRPC4/mu-opioid, Fluo-4 calcium (AID 434937;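 active means primary screen activator hit with a dose response curve and TRPC4 channel activation at any tested dose; inactive means no activation, no dose response, or not a primary hit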).
Assay [8] shares this target. Briefly: TRPC4 positive allosteric modulators, dose response, cell-based, HEK293 TRPC4/mu-opioid, Fluo-4 calcium, EC20 DAMGO (AID 434941;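 active means earlier screen potentiator hit that boosts the TRPC4 ion channel at some dose, with a dose response; inactive means no potentiation, no dose response, or not a prior hit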;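 further: calcium entry triggered by an EC20 dose of DAMGO at the co-expressed mu-opioid receptor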).
Assay [9] has the same target. Briefly: mouse TRPC4 channel inhibitors, dose response, cell-based, HEK293 TRPC4/mu-opioid, Fluo-4 calcium (AID 434942;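 active means primary screen inhibitor hit that blocks the TRPC4 channel at some tested dose, yielding a dose curve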).
The target of assay [10] is Short transient receptor potential channel 6 (Mus musculus) (UniProt Q61143). Briefly: inhibition of mouse TRPC6 channel, confirmation, selectivity assay for TRPC4 inhibitor project, cell-based, HEK293, membrane potential dye, duplicate (AID 434948;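 active means active in primary screen and both duplicates, each dropping signal beyond three positive-control SD with fluorescence still positive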). The conditions noted are these: HEK293 TRPC6, membrane potential dye fluorescence, at 10 µM, stimulated with maximal-effect acetylcholine; stronger effect = higher value.
Sequence of Short transient receptor potential channel 6 (Mus musculus) (Q61143 whole entry, looked up): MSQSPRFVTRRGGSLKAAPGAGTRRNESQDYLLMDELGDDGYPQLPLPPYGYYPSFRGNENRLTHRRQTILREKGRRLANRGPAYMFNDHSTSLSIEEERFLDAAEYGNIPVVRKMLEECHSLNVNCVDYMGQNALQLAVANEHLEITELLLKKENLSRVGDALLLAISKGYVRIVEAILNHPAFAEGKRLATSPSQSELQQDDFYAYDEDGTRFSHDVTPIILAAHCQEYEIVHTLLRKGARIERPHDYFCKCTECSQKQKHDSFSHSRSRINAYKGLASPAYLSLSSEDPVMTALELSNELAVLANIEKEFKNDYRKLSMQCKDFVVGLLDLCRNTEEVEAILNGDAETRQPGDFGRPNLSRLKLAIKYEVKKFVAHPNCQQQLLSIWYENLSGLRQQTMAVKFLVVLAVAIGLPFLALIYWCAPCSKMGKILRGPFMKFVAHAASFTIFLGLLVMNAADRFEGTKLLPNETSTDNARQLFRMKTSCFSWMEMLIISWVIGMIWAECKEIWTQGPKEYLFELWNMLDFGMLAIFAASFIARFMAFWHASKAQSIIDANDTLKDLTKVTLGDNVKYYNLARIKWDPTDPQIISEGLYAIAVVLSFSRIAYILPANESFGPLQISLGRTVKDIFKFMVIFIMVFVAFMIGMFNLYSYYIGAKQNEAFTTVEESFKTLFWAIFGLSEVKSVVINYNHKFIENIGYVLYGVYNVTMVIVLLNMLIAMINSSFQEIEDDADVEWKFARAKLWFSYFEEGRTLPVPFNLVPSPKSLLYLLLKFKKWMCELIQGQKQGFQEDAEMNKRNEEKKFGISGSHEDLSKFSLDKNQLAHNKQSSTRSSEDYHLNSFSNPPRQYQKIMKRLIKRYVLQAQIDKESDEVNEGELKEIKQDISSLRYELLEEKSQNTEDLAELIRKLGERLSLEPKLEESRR

For assay [11] the target is unchanged. Briefly: activation of mouse TRPC6 channel, confirmation, selectivity assay for TRPC4 activator project, cell-based, HEK293, membrane potential dye, duplicate (AID 434950;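 active means membrane potential signal rise above negative control mean plus 3 SD in both duplicates, also active in the earlier TRPC4 screen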). The conditions noted are these: HEK293 TRPC6, membrane potential fluorescence, at 10 µM; stronger effect = higher value.
Assay [12] has the same target. Put plainly: TRPC6 potentiation by TRPC4 potentiator hits, confirmation, selectivity assay for TRPC4 potentiator project, HEK293 cells, membrane potential dye, duplicate (AID 434952;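 active means compound raising the membrane signal above positive-control mean plus 3 SD in both repeats, and a primary screen hit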). The note with it: HEK293 TRPC6, membrane potential dye fluorescence, at 10 µM, maximal acetylcholine added after compound; stronger effect = higher value.
Assay [13] has as its target Short transient receptor potential channel 4 (Mus musculus) (UniProt Q9QUQ5). Put plainly: calcium flux activators in TRPC4/5HT1a cells, counter-screen for TRPC4 activator project, cell-based, second counter screen, HEK293 TRPC4/5HT1a, Fluo-4 (AID 434977;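 active means calcium signal rise above buffer-control mean plus 5 SD in both duplicates, and also a hit in the primary screen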). The conditions noted are these: Fluo-4 calcium flux, at 10 µM; stronger effect = higher value.
Assay [14] in a line: calcium flux inhibitors in TRPC4/5HT1a cells, confirmation, counter-screen for TRPC4 inhibitor project, cell-based, second counter screen, HEK293 TRPC4/5HT1a, Fluo-4 (AID 434978;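 active means primary screen active whose calcium signal fell more than 3 SD beyond the full-serotonin control mean in both duplicate plates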;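 further: serotonin given first at submaximal then at maximal dose after compound preincubation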). The conditions noted are these: Fluo-4 calcium flux, at 10 µM, serotonin added to trigger calcium flux; stronger effect = higher value.
The test system of assay [15] is TRPC4 (mouse), co-expressed with 5HT1a in HEK293. Briefly: calcium flux potentiators in TRPC4/5HT1a cells, confirmation, counter-screen for TRPC4 potentiator project, cell-based, second counter screen, HEK293 TRPC4/5HT1a, Fluo-4 (AID 434979;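 active means signal rise over 3 SD above mean of control wells given weak agonist, in both repeats and first screen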). The conditions noted are these: Fluo-4 calcium flux, at 10 µM, serotonin added at its EC20 dose; stronger effect = higher value.
Assay [16] is described as follows: calcium flux activation in mu-opioid HEK293 cells, confirmation, counter-screen for TRPC4 activator project, cell-based, HEK293 mu-opioid receptor line (AID 449723;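 active means hit in primary screen, with calcium signal over 5 SD above buffer well mean in both duplicates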;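 further: counter screen cells carry the mu-opioid receptor alone and lack TRPC4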). The conditions noted are these: Fluo-4 calcium fluorescence, at 10 µM; stronger effect = higher value.
A short description of assay [17]: calcium flux enhancement in mu-opioid HEK293 cells, confirmation, counter-screen for TRPC4 allosteric potentiator project, cell-based, HEK293 mu-opioid receptor line (AID 449724;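 active means calcium signal rise more than 3 SD above the low-dose agonist control mean, in both duplicate plates and the primary screen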;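 further: HEK293 cells carrying mu-opioid receptor only with no TRPC4 channel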). The conditions noted are these: Fluo-4 calcium flux, at 10 µM, compound added before EC20 DAMGO stimulus; stronger effect = higher value.

In the case of `C/C(=C\c1cccc(Cl)c1Cl)C(=O)c1c(C)cc(C)[nH]c1=O`, the outcome in assay [1], in [2], in assay [3], in assay [4], in assay [5] and in [6] was inactive. For the same compound, the outcome in [7], in [8], in assay [9], in assay [10], in [11] and in assay [12] was inactive. For the same compound, the result in assay [13], in assay [14], in [16] and in assay [17] was inactive. The potentiation in [15] is 16.5% (active).

As for `CCCCN(C(=O)c1cccc2c(=O)c(C)c(-c3ccccc3)oc12)c1ccccc1`, the outcome in assay [1], in assay [2], in assay [3], in assay [5], in assay [6] and in assay [7] was inactive. The outcome in assay [8], in assay [9], in assay [10], in assay [11], in [12] and in assay [13] was inactive. In addition, the outcome in assay [14], in assay [16] and in assay [17] was inactive. Further, the potentiation in assay [4] is 15% (active); in [15], 12.4% (active).

Take `OC(CNCC1CCCO1)Cn1c2ccc(Br)cc2c2cc(Br)ccc21` (stereo not given): the outcome in assay [1], in assay [2], in [3], in assay [4], in assay [5] and in [6] was inactive. Also, the result in [7], in [8], in assay [9], in assay [10], in assay [11] and in [12] was inactive. The result in [13], in [14], in assay [16] and in assay [17] was inactive. In assay [15], the potentiation was 45.1% (active).

For `CC1(C#CC[N+]2(C)CCCCC2)CCC2C(O1)c1ccccc1OC2(C)C` (stereo not given), the outcome in assay [1], in assay [2], in [5], in assay [6], in assay [7] and in assay [8] was inactive. For the same compound, the outcome in [9], in assay [10], in assay [11], in assay [12], in assay [13] and in assay [14] was inactive. Besides, the outcome in [15], in [16] and in assay [17] was inactive. Moreover, the results for the potentiation in assay [3] and in assay [4] were 8% (active) and 21% (active), respectively.

`Cc1cc(Cl)cc(Cl)c1OCCCCN(C)C`: the outcome in assay [1], in assay [2], in [5], in assay [6], in assay [7] and in [8] was inactive. Also, the result in assay [9], in assay [10], in [11], in assay [12], in assay [13] and in [14] was inactive. Besides, the outcome in [16] and in assay [17] was inactive. Also, the potentiation in assay [3] is 22% (active); in assay [4], 18% (active); in [15], 23.9% (active).

Turning to `CCOC(=O)C1(CC2CC2)CCN(Cc2cn[nH]c2-c2cccc(F)c2)CC1`, the result in [1], in assay [2], in [3], in assay [4], in assay [5] and in assay [6] was inactive. The result in assay [7], in assay [8], in assay [9], in [10], in [11] and in [12] was inactive. Also, the result in assay [13], in assay [14], in assay [15], in assay [16] and in [17] was inactive.

Take `CCN1CCN(C(=O)c2cc(-c3ccc(Cl)s3)nc3ccccc23)CC1`: the outcome in assay [1], in assay [2], in [3], in [5], in [6] and in assay [7] was inactive. Besides, the outcome in [8], in assay [9], in assay [10], in [11], in assay [12] and in [13] was inactive. Besides, the outcome in assay [14], in assay [16] and in assay [17] was inactive. The potentiation in assay [4] was 148% (active); in [15], 37% (active).

For the compound `CC(=O)Nc1nc2ccc(S(=O)(=O)N3CCCCC3)cc2s1`, the outcome in assay [1], in assay [2], in assay [3], in assay [4], in assay [5] and in assay [6] was inactive. Besides, the outcome in assay [7], in assay [8], in assay [9], in [10], in assay [11] and in assay [12] was inactive. In addition, the outcome in assay [13], in [14], in assay [15], in assay [16] and in [17] was inactive.

Consider `N=c1c(C(=O)NCC2CCCO2)cc2c(=O)n3ccccc3nc2n1Cc1ccccc1Cl` (stereo not given), for which the result in [1], in assay [2], in assay [5], in assay [6], in assay [7] and in [8] was inactive. Besides, the outcome in assay [9], in [10], in assay [11], in [12], in assay [13] and in assay [14] was inactive. In addition, the result in [16] and in [17] was inactive. Also, the potentiation is 96% (active) in [3], 102% (active) in [4] and 101% (active) in assay [15].

For orientation: inhibition means how much of the control response was suppressed. With `COc1ccc(/C=N/NC(=O)c2ccc(F)cc2)cc1CN1CCc2cc(OC)c(OC)cc2C1C` (stereo not given), the outcome in [1], in [2], in [3], in assay [4], in assay [6] and in assay [7] was inactive. Also, the outcome in assay [8], in [9], in assay [10], in assay [11], in assay [12] and in assay [13] was inactive. For the same compound, the result in assay [14], in assay [15], in assay [16] and in [17] was inactive. Also, the inhibition in assay [5] is 86% (active).

As for `CNc1oc(-c2ccccc2Cl)nc1P(=O)(c1ccccc1)c1ccccc1`, the outcome in [1], in assay [2], in [3], in [4], in assay [5] and in assay [6] was inactive. Moreover, the result in [7], in assay [8], in assay [9], in assay [10], in [11] and in assay [12] was inactive. Moreover, the outcome in [13], in assay [14], in assay [15], in assay [16] and in [17] was inactive.

On to `Cc1cc(S(=O)(=O)NC2CCN(Cc3ccccc3)CC2)c(C)cc1Cl`, for which the outcome in [1], in [2], in assay [3], in [4], in assay [5] and in assay [6] was inactive. The result in assay [7], in assay [8], in assay [9], in assay [10], in assay [11] and in assay [12] was inactive. Also, the result in assay [13], in [14], in [16] and in assay [17] was inactive. Further, in assay [15], the potentiation is 23.1% (active).

As to `CCC(C(=O)Nc1ccccc1OC)n1c(C(=O)OC)cc2ccsc21` (stereo not given), the outcome in assay [1], in [2], in [3], in assay [5], in [6] and in assay [7] was inactive. Besides, the result in assay [8], in assay [9], in assay [10], in assay [11], in assay [12] and in assay [13] was inactive. Moreover, the result in assay [14], in [16] and in assay [17] was inactive. Further, the potentiation in assay [4] is 17% (active); in assay [15] it was 75.5% (active).

On to `CN(C)C(CNc1ccc(C(N)=O)cc1[N+](=O)[O-])c1ccccc1` (stereo not given), for which the result in [1], in assay [2], in assay [3], in [4], in [5] and in [6] was inactive. The outcome in [7], in assay [8], in assay [9], in assay [10], in [11] and in assay [12] was inactive. Moreover, the result in [13], in [14], in assay [15], in [16] and in [17] was inactive.

For `COC(=O)[C@H](Cc1ccccc1)NC(=O)c1ccc2ccccc2n1`, the result in [1], in assay [2], in assay [3], in [5], in assay [6] and in assay [7] was inactive. In addition, the result in assay [8], in assay [9], in assay [10], in assay [11], in [12] and in [13] was inactive. Besides, the outcome in assay [14], in assay [16] and in [17] was inactive. In addition, the results for the potentiation in [4] and in assay [15] were 81% (active) and 59.7% (active), respectively.
